High-throughput results deposited in PubChem by National Center for Advancing Translational Sciences (NCATS).
Nrf2 block = inhibitors of Nrf2 signaling. Potency, µM (series often up to 46 µM), without a hit: at the top dose activity change, negative = inhibition, hits mostly inhibitors. A549 ARE-Fluc reporter, luciferase luminescence, 18-24 h. 360,000 tested, 2.1% active; further: on the % scale 0 is the no-effect control and ±100 the full control effect; nearly all actives have a fitted effect of over 60% in size
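Nrf2 function is reported as luminescence of an ARE-controlled luciferase in A549 cells. Compounds were tested at several concentrations, and a CellTiter-Fluor read on the same wells flagged cytotoxicity.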
Nrf2 activator = Nrf2 pathway activation; AREc32 ARE-luciferase reporter (MCF7-derived line), luminescence, 24 h; Potency, µM (top dose mostly 46.1 µM), for the others: at the top dose activation, actives largely listed as activators; 410,000 tested, 0.31% active; AID 624171; further: % of control where 0% means no effect; nearly all actives have a fitted effect of over 65% in size
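ARE-driven firefly luciferase activity in AREc32 cells measured after a 24 hr compound exposure at 37 deg C, using Steady-Glo reagent and a 30 min room-temperature hold.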
A549 tox = A549 cytotoxicity, counter-screen for Nrf2 inhibitors; A549 ARE-Fluc cells, CellTiter-Fluor viability, 18-24 h; Potency, µM (titrated, usually from 46 µM), for inactives: at the highest dose activity change, negative = cytotoxicity, most hits filed as inhibitors; 390,000 tested, 0.16% active; further: on the % scale 0 is the no-effect control and ±100 the full control effect
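A549 ARE-Fluc cells in 5% FBS OPTI-MEM, 5000 cells/well, rested 2 h then exposed to compounds in concentration-response for 18-24 h at 37 °C. Viability by CellTiter-Fluor fluorescence (Ex 405/Em 525) after 30 min; luciferase luminescence (BugLite, 15 min, RT) read afterwards.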
ELG1 DNA repair = ELG1-dependent DNA repair inhibition; HEK293T ELG1-luciferase reporter, luminescence, 16 h; DNA damage induced by 5-fluorouridine; 330,000 tested, 2.3% active; AID 504467; Potency, µM (highest dose often 46.1 µM), inactives show at the top dose activity change, negative = inhibition, hits mostly inhibitors; further: on the % scale 0 is the no-effect control and ±100 the full control effect; nearly all actives have a fitted effect of over 55% in size
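Luminescence from the luciferase reporter, measured 30 min after ONE-Glo reagent at room temperature, was the read-out. Beforehand, 2,000 cells per well were exposed for 16 hr at 37 °C to 5-fluorouridine together with compound or vehicle.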
ELG1 FLuc counter = luciferase inhibition in cell-free luciferin readout for ELG1 hits | cell-free firefly luciferase luminescence counter-screen, ViewLux | shares compounds with ELG1 DNA repair | AID 624247 | 350 tested, 3% active | Potency, µM (highest dose often 46.1 µM), for the others: at the top dose activity change, negative = inhibition, usual class: inhibitors; further: on the % scale 0 is the no-effect control and ±100 the full control effect
ELG1-Luc inh = human ELG1 repair inhibition, luciferase-tagged ELG1 confirmation. shares compounds with ELG1 DNA repair. HEK293T ELG1-luciferase levels, luminescence; cells co-treated with 5-fluorouridine. Potency, µM (titrated, usually from 46.1 µM), for inactives: at the top dose activity change, negative = inhibition, most hits filed as inhibitors. 670 tested, 68% active; further: on the % scale 0 is the no-effect control and ±100 the full control effect; nearly all actives have a fitted effect of over 55% in size
ELG1 MMS Luc = MMS-stimulated human ELG1 repair inhibition, confirmed. shares compounds with ELG1 DNA repair. Potency, µM (titrated, usually from 46.1 µM), without a hit: top-dose activity change, negative = inhibition, usual class: inhibitors. HEK293T luciferase-tagged ELG1 level, MMS stimulated. 670 tested, 53% active; further: on the % scale 0 is the no-effect control and ±100 the full control effect; nearly all actives have a fitted effect of over 60% in size
ELG1 5-FU = confirmation of ELG1 repair inhibitors: viability with 5FU; Potency, µM (highest dose often 46.1 µM), for the others: at the top dose activity change, negative = viability loss, usual class: cytotoxic; 670 tested, under 10 active; shares compounds with ELG1 DNA repair; AID 624250; cell viability with 5-FU, ELG1-dependent repair;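 further: ELG1-luc HEK293T cells cotreated with 5-fluorouridine at 10 µM final; viability measured 16 h after compound addition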
ELG1 MMS cell = confirmation of ELG1 repair inhibitors: viability with MMS. 670 tested, 33% active. shares compounds with ELG1 DNA repair. AID 624251. Potency, µM (doses to about 46.1 µM), for inactives: top-dose activity change, negative = viability loss, usual class: cytotoxic. Cell viability with MMS, ELG1-dependent DNA repair;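 further: ELG1-luc HEK293T cells co-treated with 10 µM MMS; viability read 16 h after compound addition; on the % scale 0 is the no-effect control and ±100 the full control effect; nearly all actives have a fitted effect of over 60% in size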
ELG1 unstim viab = affects unstimulated cell viability, ELG1 hit counter-screen; AID 624252; shares compounds with ELG1 DNA repair; 900 tested, 8% active; Potency, µM (highest dose often 45.9 µM), for inactives: at the highest dose activity change, negative = loss of viability, usual class: cytotoxic; cell viability counter-screen, unstimulated, luminescence;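 further: compound exposure lasted 16 hours before reading; on the % scale 0 is the no-effect control and ±100 the full control effect; nearly all actives have a fitted effect of over 55% in size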
FLuc biochem = inhibits purified firefly luciferase, counter-screen for ELG1 hits | purified firefly luciferase, luminescence counter-screen | Potency, µM (series often up to 57.5 µM), for inactives: at the top dose activity, negative = inhibition, most hits filed as inhibitors | AID 624253 | 350 tested, 10% active | shares compounds with ELG1 DNA repair; further: on the % scale 0 is the no-effect control and ±100 the full control effect
* marks the source's active call; other numbers are inactive results; u = inconclusive; x = no result given. A selection: hits, their analogues and other compounds. The true share with any hit is near 3.7%. The call rests on the fitted dose curve; in most records, active means well fitted curve in the direction sought with a large enough effect; inconclusive means small, poorly fitted or top-dose-only effect, or another doubt; inactive means no such curve, though single readings can be large; an effect the other way counts as inactive or inconclusive. Potency means the concentration at half of the fitted maximal effect.

SMILES	Nrf2 block	Nrf2 activator	A549 tox	ELG1 DNA repair	ELG1-Luc inh	ELG1 MMS Luc	ELG1 5-FU	ELG1 MMS cell	ELG1 unstim viab	others
O=C1C2CCC(C2)C1CN1CCOCC1 (configuration not stated)	-19.1%	0.0%	-1.1%	x	x	x	x	x	x
Cc1ccc(F)cc1NC(=O)C1C2CCC(O2)C1C(=O)O (configuration not stated)	3.0%	5.2%	1.5%	u	x	x	x	x	x
O=C(Nc1ccc(S(=O)(=O)N2CCOCC2)cc1)c1ccc([N+](=O)[O-])s1	-5.0%	u	-10.0%	2.59µM*	1.99µM*	3.53µM*	u	4.45µM*	u
O=S(=O)(c1ccccc1)c1nnn2c1nc(NCc1ccc(F)cc1)c1sccc12	3.2%	0.3%	0.4%	x	x	x	x	x	x
O=C(NCC(c1ccco1)S(=O)(=O)c1cccs1)c1ccccc1F (configuration not stated)	x	8.8%	0.9%	x	x	x	x	x	x
O=Cc1cn(CC(=O)Nc2ccc(F)cc2)c2ccccc12	-4.5%	-0.6%	1.2%	3.66µM*	-3.8%	3.15µM*	-3.4%	14.1µM*	-2.6%
O=C(O)c1nc(-c2ccccc2)n(-c2ccccc2)n1	-4.8%	-0.2%	-1.0%	u	x	x	x	x	x
CC(=O)CSc1nc2ccc(Nc3nc(N4CCOCC4)nc(N4CCOCC4)n3)cc2s1	-16.7%	11.4%	x	u	x	x	x	x	x
Cc1cccc2cc(CN(CCN3CCOCC3)C(=O)Nc3ccccc3F)c(=O)[nH]c12	5.4%	-0.6%	3.6%	3.26µM*	3.97µM*	30.0%	u	4.2%	-12.4%
COc1ccc(/C=C/c2ccc3ccccc3n2)c(OC)c1	x	x	x	x	x	x	x	x	-24.6%	ELG1 FLuc counter=-8.6%;FLuc biochem=u
COc1ccc(-c2nc3ccccc3c(=O)n2CCOc2cccc(C)c2C)cc1	-2.0%	0.0%	16.7%	-19.8%	x	x	x	x	x
CSc1ccc(C(=O)c2[nH]c(=O)[nH]c2C)cc1	-1.2%	0.0%	-16.0%	u	x	x	x	x	u	ELG1 FLuc counter=171.1%;FLuc biochem=u
O=C(C1CCCN(c2ncnc3c2nc2n3CCCCC2)C1)N1CCN(c2ccccc2F)CC1 (configuration not stated)	-28.6%	-1.2%	0.2%	9.2µM*	11.2µM*	25µM*	-6.7%	-8.2%	u	ELG1 FLuc counter=-7.2%;FLuc biochem=-4.6%
CCN(CC)S(=O)(=O)c1ccc(N2CCOCC2)c(NC(=O)c2[nH]c(C)c(C(C)=O)c2C)c1	u	18.4%	4.5%	u	x	x	x	x	-7.1%
Cc1sc2ncnc(N3CCC(C(=O)Nc4ccc(S(N)(=O)=O)cc4)CC3)c2c1C	u	0.2%	10.0%	4.11µM*	7.05µM*	19.9µM*	u	7.7%	u
COc1cc(C(=O)Oc2ccccc2/C=N/NC(=O)c2ccc(C)c(Cl)c2)cc(OC)c1OC	-11.5%	2.5%	-0.6%	4.61µM*	2.81µM*	u	u	-11.1%	-9.8%
CN(C)CCNC(=O)c1ccc(-n2c(-c3ccccc3)cc3c2CCCCC3)cc1	u	u	-6.2%	x	x	x	x	x	x
Cc1noc(C)c1-c1ccc2ncnc(NCc3ccccc3Cl)c2c1	-6.5%	x	2.1%	x	x	x	x	x	x
COc1ccccc1NC(=O)Nc1nc(CC(=O)Nc2ccc(F)c(F)c2)cs1	u	3.1%	-10.0%	4.61µM*	22.3µM*	7.6%	5.9%	-7.4%	u
Cn1cccc1C(=O)OCC(=O)Nc1ccc2c(c1)OCCO2	u	-1.8%	-0.2%	u	x	x	x	x	u	ELG1 FLuc counter=2.6%;FLuc biochem=2.06µM*
CCc1ccccc1OCC(=O)Nc1cc(S(=O)(=O)N(CC)CC)ccc1N1CCOCC1	16.4%	-1.1%	2.7%	2.59µM*	4.45µM*	20.3%	u	-2.7%	u
COc1cccc(NC(=O)CSC2=Nc3ccccc3C3=NC(CCC(=O)NCCc4ccccc4)C(=O)N23)c1 (configuration not stated)	x	6.1%	1.9%	x	x	x	x	x	x
COc1ccccc1CN1CCNC(=O)C1=O	x	0.0%	-9.9%	x	x	x	x	x	x
O=C1NC[C@H](c2ccccc2)OC(=O)[C@H](Cc2ccc(F)cc2)CC/C=C/C[C@H]1CC(=O)N(CCO)Cc1ccccc1	u	-4.9%	x	2.91µM*	11.2µM*	12.5µM*	u	u	-12.8%
COc1ccc(CCNc2nc(SCc3ccccc3F)nc3ccccc23)cc1OC	x	0.7%	-16.3%	x	x	x	x	x	x
SMILES	Nrf2 block	Nrf2 activator	A549 tox	ELG1 DNA repair	ELG1-Luc inh	ELG1 MMS Luc	ELG1 5-FU	ELG1 MMS cell	ELG1 unstim viab	others
COc1cc(-c2cc(C(=O)Nc3cccc(C(C)=O)c3)c3ccccc3n2)cc(OC)c1OC	u	2.9%	-15.0%	1.64µM*	0.705µM*	11.2µM*	u	-9.8%	u
CCOC(=O)c1c(NC(=O)Cn2cc([N+](=O)[O-])cn2)sc2c1CCC2	u	-0.3%	-7.6%	1.84µM*	-9.1%	17.7µM*	4.8%	7.91µM*	u
COc1cc(/C=N/NC(=O)Cc2csc(N3CCOCC3)n2)cc(OC)c1O	-4.4%	-0.4%	0.2%	-4.3%	x	x	x	x	x
COc1ccccc1/C=C/c1nc2ccccc2o1	x	x	x	x	x	x	x	x	0.3%
Cc1sc2ncnc(N3CCC(C(=O)N(C)CC(=O)Nc4ccc(Cl)c(C(F)(F)F)c4)CC3)c2c1C	10.3µM*	-0.5%	u	3.66µM*	7.06µM*	7.06µM*	u	u	u	ELG1 FLuc counter=u;FLuc biochem=-15.4%
CCn1ncc([N+](=O)[O-])c1C(=O)N1CCc2ccccc2C1	11.6%	2.5%	1.0%	22.7%	x	x	x	x	x
Cc1cccc(Cn2c(Cc3ccccc3)nc3ccccc32)c1	u	4.0%	-4.7%	11.0%	x	x	x	x	x
